Results: PubChem BioAssay (NCATS)
Results filed as inconclusive are left out. Activity calls are given as the source filed them. Calls follow the shape of the dose curve; as a rule, active = well fitted inhibition curve with a large enough effect; inconclusive = small, poorly fitted or top-dose-only effect; inactive = flat fitted curve, though single readings scatter.

Tests used:
Experiment in all cases: qHTS profiling for inhibitors of Plasmodium falciparum proliferation (AID 504749); also: nearly all actives have a fitted effect of over 60% in size
Details in all cases: P. falciparum in erythrocytes, SYBR Green DNA, 72 h; series mostly up to 28.7 µM
[1] = system: CP286
How it was run: (§1)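 Quantitative HTS: compounds pinned into medium, infected erythrocytes added (0.3% parasitemia, 2.5% hematocrit), 72 h culture at 37 C under 5% CO2. Saponin/Triton lysis with SYBR Green I, overnight RT, then fluorescence read.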

[2] = system: CP315
How it was run: as §1

[3] = system: CP265
How it was run: as §1

[4] = system: CP266
How it was run: as §1

[5] = system: CP268
How it was run: as §1

[6] = system: CP269
How it was run: as §1

[7] = system: CP297
How it was run: as §1

[8] = system: CP305
How it was run: as §1

[9] = system: CP325
How it was run: as §1

[10] = system: CP291
How it was run: as §1

Measured: Potency
Potency is read from the fitted curve at half-maximal effect.

CCOP(=S)(OCC)Oc1ccc2c(C)c(Cl)c(=O)oc2c1
inactive: [2]
active: [1] 10 µM

NNc1ccccc1
inactive: [3] | [4] | [5] | [6] | [1] | [7] | [8] | [9]

CC(C)(C)NCC(O)c1ccccc1Cl (stereo unspecified)
active: [7] 13.5 µM
inactive: [3] | [5] | [6] | [1] | [10] | [8] | [2] | [9]

CN1C[C@H](C(=O)N[C@]2(C)O[C@@]3(O)[C@@H]4CCCN4C(=O)[C@H](Cc4ccccc4)N3C2=O)C=C2c3cccc4[nH]cc(c34)C[C@H]21
active: [3] 0.631 µM | [5] 6.75 µM | [6] 4.26 µM | [1] 0.891 µM | [10] 9.53 µM | [7] 3.38 µM | [8] 6.75 µM | [2] 12 µM | [9] 6.75 µM

C=C(C)[C@H]1CN[C@H](C(=O)O)[C@H]1CC(=O)O
inactive: [3] | [6] | [1] | [10] | [8] | [2] | [9]

CC(C)(C)NCC(O)c1cc(Cl)c(N)c(C(F)(F)F)c1 (stereo unspecified)
inactive: [4] | [2]
active: [3] 8.91 µM | [7] 15.1 µM

COP(=S)(OC)Oc1ccc(SC)c(C)c1
inactive: [3] | [4] | [5] | [6] | [1] | [7] | [8] | [2] | [9]

COC(=O)C(c1ccccc1)C1CCCCN1 (stereo unspecified)
inactive: [3] | [4] | [5] | [6] | [1] | [7] | [8] | [2] | [9]

CC(C)NC(C)C
inactive: [3] | [4] | [5] | [6] | [1] | [10] | [7] | [8] | [9]

Clc1ccc(C(c2ccc(Cl)cc2)C(Cl)(Cl)Cl)cc1
inactive: [3] | [4] | [5] | [6] | [1] | [10] | [8] | [2] | [9]

CCCCCCCCCC(=O)O[C@H]1CC[C@H]2[C@@H]3CCC4=CC(=O)CC[C@@H]4[C@H]3CC[C@]12C
inactive: [3] | [4] | [5] | [6] | [10] | [7] | [8] | [2] | [9]

Clc1cccc(SC2CCNCC2)n1
inactive: [3] | [4] | [5] | [6] | [1] | [7] | [8] | [2] | [9]

Nc1ccccc1C(=O)O
inactive: [3] | [5] | [6] | [1] | [10] | [7] | [8] | [2] | [9]

NC(=O)c1cc([N+](=O)[O-])cc([N+](=O)[O-])c1
inactive: [4] | [5] | [1] | [10] | [7] | [8] | [2]

CCC1(CC)C(=O)C=CNC1=O
inactive: [3] | [5] | [6] | [1] | [10] | [7] | [8] | [2] | [9]

COc1ccc2c(c1OC)C(=O)O[C@H]2[C@@H]1c2cc3c(cc2CCN1C)OCO3
inactive: [4] | [5] | [6] | [10] | [7] | [8] | [2] | [9]

CCCC(C)(COC(N)=O)COC(N)=O
inactive: [3] | [4] | [5] | [6] | [1] | [7] | [8] | [2] | [9]

COc1ccc2c(c1)C13CCCC[C@@H]1C(C2)N(C)CC3 (stereo partly specified)
inactive: [4] | [1] | [7] | [8] | [2] | [9]
